# Compound activity deposited in PubChem BioAssay by several laboratories.
# Rows were chosen to be rich in hits. Some 27% of all compounds tested hit in one or more screens of this group.
# sEH inh: blocks human soluble epoxide hydrolase activity; recombinant human sEH enzymatic activity assay; inhibition, % at 2 µM; 0.34% of 91,000 active; in the data active means inhibition above about 80%
# CYP2C9 act: CYP2C9 (human) activation; 1.4% of 96,000 active; recombinant CYP2C9, luciferin-H conversion, luminescence; hits give high values; factor 1 = untreated enzyme, 0 = blocked; AID 1024; activation factor at 5 µM; P11712;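 active means activation factor of 2 or more for CYP2C9 at a 5 µM dose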;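 further: 0 = sulfaphenazole-blocked wells and 1 = vehicle-only wells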
# Target sequence (P11712 whole entry, looked up): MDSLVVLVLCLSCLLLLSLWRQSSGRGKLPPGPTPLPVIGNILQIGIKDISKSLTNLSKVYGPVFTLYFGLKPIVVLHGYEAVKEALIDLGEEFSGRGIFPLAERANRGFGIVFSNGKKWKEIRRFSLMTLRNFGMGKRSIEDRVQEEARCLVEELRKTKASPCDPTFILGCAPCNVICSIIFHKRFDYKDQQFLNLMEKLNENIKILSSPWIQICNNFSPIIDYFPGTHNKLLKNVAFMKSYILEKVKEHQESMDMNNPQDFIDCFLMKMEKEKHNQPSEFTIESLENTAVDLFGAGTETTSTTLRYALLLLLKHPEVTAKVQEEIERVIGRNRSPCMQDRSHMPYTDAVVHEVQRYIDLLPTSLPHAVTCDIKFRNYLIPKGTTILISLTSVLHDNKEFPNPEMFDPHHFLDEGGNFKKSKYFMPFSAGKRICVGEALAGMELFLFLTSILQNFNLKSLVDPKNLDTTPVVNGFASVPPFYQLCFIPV
# CYP2C9 inhib: human CYP2C9 inhibition | P11712 | CYP2C9 Supersomes, luciferin-H conversion, luminescence | inhibition, % at 5 µM | 20% of 96,000 active | AID 777;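 active means blocking of liver enzyme CYP2C9 beyond about 50% at 5 µM, limit read from the data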
# sEH activator: activators of human soluble epoxide hydrolase; P34913; 0.04% of 91,000 active; activation, % at 2 µM; purified human sEH enzymatic activity, activator screen; in the data active means activation above about 37%
# CYP2C19 activ: cytochrome P450 2C19 (human) activation; recombinant CYP2C19, luciferin-H EGE luminescence; hits give high values; 0 = fully inhibited enzyme, 1 = untreated enzyme; 96,000 tested, under 10 active; AID 1025; activation factor at 5 µM;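 active means activation factor of at least 2 at 5 µM in the primary screen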;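 further: 0 = wells with 2.5 mM tranylcypromine and 1 = vehicle-only wells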
# CYP2C19 inh: human CYP2C19 inhibition; P33261; CYP2C19 Supersomes, luciferin-H EGE luminescence, 30 min; inhibition, % at 5 µM; 21% of 96,000 active;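 active means CYP2C19 inhibition above a set limit at 5 µM in the primary screen, cut at about 50% in these data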;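 further: plate controls were negative control wells for no effect and 2.5 mM tranylcypromine positive control for full effect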
# The depositor's hits bear a star; / = no result shown.
SMILES,sEH inh,CYP2C9 act,CYP2C9 inhib,sEH activator,CYP2C19 activ,CYP2C19 inh
Cc1cc(C(=O)CSc2nnc(N)s2)c(C)n1CCc1ccc(Cl)cc1,6,0.2,79*,-7,0.1,89*
O=c1c2ccccc2ncn1CCCSc1ccc(Cl)cc1,52,0.6,36,-52,0.8,22
O=c1cc(-c2ccccc2)nc2nc(-c3ccco3)[nH]n12,-3,0.5,52*,6,1.1,-12
CC(C)CC(=O)O/N=C1\C(=O)N(Cc2ccc(Cl)cc2)c2ccc([N+](=O)[O-])cc21,9,0.4,58*,-11,0.4,65*
CCC(C)NC(=O)/C(=C/c1ccco1)c1ccccc1 (centres undefined),11,0.9,7,-13,0.9,14
OCCN(Cc1ccccc1)Cc1cccc(F)c1,7,0.8,16,-3,0.3,70*
Cc1cc2n(n1)C(c1ccc3c(c1)OCO3)Nc1ccccc1-2 (centres undefined),-2,0.3,70*,4,0.1,88*
O=C(NC1CCCC1)c1ccc(S(=O)(=O)N2CCCC2)cc1,7,0.7,30,-5,0.9,6
O=C(CSc1ccccc1)Nc1ccc(S(=O)(=O)NCC2CCCO2)cc1 (centres undefined),6,0.1,91*,-8,0.5,48
COc1ccc(Nc2oc(COc3ccc(OC)cc3)nc2C#N)cc1,-21,/,/,20,/,/
COc1ccc(CN2CC(C(=O)N3CCOCC3)CC2=O)cc1 (centres undefined),-20,1,1,18,0.9,13
S=C(NCc1ccccn1)Nc1ccc(Cl)cc1,-8,0.7,28,9,0.4,60*
CCn1c(Cc2ccccc2)nnc1SCC(=O)Nc1nc2ccccc2s1,5,0.8,21,-3,0.8,22
COc1ccc(NC(=O)CNS(=O)(=O)c2ccc3nc(C)sc3c2)c(OC)c1,-4,0.5,51*,3,0.7,28
N#Cc1nc(COc2ccccc2F)oc1N1CCCCCC1,-6,0.6,45,8,0.7,33
COc1ccc(C2C3=C(CC(c4ccco4)CC3=O)Nc3ccccc3N2C(C)=O)cc1 (centres undefined),8,0.2,81*,-8,0.5,48
COc1ccc2[nH]c(C)c(CCN3C(=O)OC(C)(C)C3(C)O)c2c1 (centres undefined),6,0.1,86*,-7,0,99*
O=S(=O)(c1ccc(Cl)cc1)n1ccc2cccnc21,-5,/,/,7,/,/
COc1cccc(C(=O)NCCC2=CCCCC2)c1OC,15,0.7,29,-17,0,100*
O=C(CC1C(=O)NCCN1C(=O)Nc1ccccc1)Nc1ccc2c(c1)OCCO2 (centres undefined),0,0.7,30,0,0.8,17
CN(C)CCNc1oc(COc2cccc(Cl)c2)nc1C#N,-4,1.3,-28,2,1.1,-12
CCOC(=O)CCCc1sc(N)nc1-c1[nH]c(=O)[nH]c1C,-12,1,-4,12,1.2,-17
O=C(Nc1sc2c(c1-c1nc3ccccc3[nH]1)CCCC2)C1CCCC1,-5,0.9,13,4,1.1,-10
COc1ccc(CCNC(=O)CS(=O)Cc2nc(-c3cccs3)oc2C)cc1OC (centres undefined),1,0.9,8,-2,1,-1
COc1ccc(N2CCN(c3nc(NCCc4ccc(OC)c(OC)c4)nc(OC)n3)CC2)cc1,10,0.2,83*,-5,0.2,82*
Cc1ccc(CS(=O)(=O)CCC(=O)NCc2cccs2)cc1,-14,0.6,35,14,0.7,26
CCOC(=O)CC(=O)CSc1nc(N)c(C#N)c(-c2ccc(Cl)cc2)c1C#N,/,0.4,62*,/,0.2,84*
CCn1c(SCC(=O)N2c3ccccc3Sc3ccccc32)nnc1-c1ccco1,8,0.2,83*,-6,0.1,89*
Cc1ccc(S(=O)(=O)n2ccnc2)cc1C,42,1.2,-20,-40,1.1,-7
O=C(CNS(=O)(=O)c1ccc(F)cc1)Nc1ccc(C(F)(F)F)cc1,2,0.4,55*,-5,0.4,65*
